Reference: the supplement of paper PMC6897291

Tested on: U-2932
Test: growth inhibition by drug alone (1 - RLU/untreated control) (fraction); higher = stronger inhibition
Details: 177Lu-lilotomab satetraxetan 0 ug/ml
Procedure: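 U-2932 ABC-DLBCL cells were pretreated or not for 18 h with 1 ug/ml 177Lu-lilotomab satetraxetan (600 MBq/mg), washed and seeded (3000 cells/well) on 384-well plates pre-printed with the Selleck Cambridge Cancer Compound library. Viability was read by RealTime-Glo luminescence on days 3-6 after seeding. Effect = 1 - RLU/mean RLU of the 48 untreated no-drug control wells per plate; Bliss score = (M-E)/(1-Fa), with E the expected Bliss-additive effect.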

Q: How did the “growth inhibition by drug alone” value (10 nM, time (day): 3) turn out when `Cc1cc2c(C(C)C)c(O)c(O)c(C=O)c2c(O)c1-c1c(C)cc2c(C(C)C)c(O)c(O)c(C=O)c2c1O` [Gossypol] was run?
A: Its value is -0.0803.

Q: And the “growth inhibition by drug alone” value (10 nM, time (day): 4)?
A: Its value is -0.0436.

Q: What about the “growth inhibition by drug alone” value (10 nM, time (day): 5) of the same compound?
A: The value was -0.0537.

Q: And the “growth inhibition by drug alone” value (10 nM, time (day): 6)?
A: Its value is -0.0327.

Q: And the “growth inhibition by drug alone” value (1000 nM, time (day): 3)?
A: Its value is -0.00328.

Q: What about the “growth inhibition by drug alone” value (1000 nM, time (day): 4) of the same compound?
A: Its value is 0.00751.

Q: And the “growth inhibition by drug alone” value (1000 nM, time (day): 5)?
A: Its value is 0.00351.

Q: What about the “growth inhibition by drug alone” value (1000 nM, time (day): 6) of the same compound?
A: The value was 0.0148.

Q: How did the “growth inhibition by drug alone” value (10 nM, time (day): 3) turn out when `CC(O)(CS(=O)(=O)c1ccc(F)cc1)C(=O)Nc1ccc(C#N)c(C(F)(F)F)c1` (stereo not given) [Bicalutamide (Casodex)] was run?
A: The value was 0.0907.

Q: And the “growth inhibition by drug alone” value (10 nM, time (day): 4)?
A: Its value is 0.0654.

Q: What about the “growth inhibition by drug alone” value (10 nM, time (day): 5) of the same compound?
A: Its value is -0.0744.

Q: What about the “growth inhibition by drug alone” value (10 nM, time (day): 6) of the same compound?
A: Its value is -0.0699.

Q: And the “growth inhibition by drug alone” value (1000 nM, time (day): 3)?
A: The value was -0.0505.

Q: And the “growth inhibition by drug alone” value (1000 nM, time (day): 4)?
A: Its value is -0.00664.

Q: And the “growth inhibition by drug alone” value (1000 nM, time (day): 5)?
A: Its value is -0.0598.

Q: And the “growth inhibition by drug alone” value (1000 nM, time (day): 6)?
A: Its value is -0.262.

Q: Which results are given for `CC(C)[C@]12O[C@H]1[C@@H]1O[C@]13[C@]1(O[C@H]1C[C@H]1C4=C(CC[C@@]13C)C(=O)OC4)[C@@H]2O` [Triptolide]?
A: growth inhibition by drug alone (10 nM, time (day): 3): 0.345; growth inhibition by drug alone (10 nM, time (day): 4): 0.52; growth inhibition by drug alone (10 nM, time (day): 5): 0.63; growth inhibition by drug alone (10 nM, time (day): 6): 0.677; growth inhibition by drug alone (1000 nM, time (day): 3): 0.959; growth inhibition by drug alone (1000 nM, time (day): 4): 0.971; growth inhibition by drug alone (1000 nM, time (day): 5): 0.978; growth inhibition by drug alone (1000 nM, time (day): 6): 0.982

Q: `O=C(O)c1nn(Cc2ccc(Cl)cc2Cl)c2ccccc12` [Lonidamine] was tested. Which “growth inhibition by drug alone” value (10 nM, time (day): 3) did it give?
A: The value was 0.129.

Q: What about the “growth inhibition by drug alone” value (10 nM, time (day): 4) of the same compound?
A: Its value is 0.0861.

Q: What about the “growth inhibition by drug alone” value (10 nM, time (day): 5) of the same compound?
A: Its value is 0.00199.

Q: What about the “growth inhibition by drug alone” value (10 nM, time (day): 6) of the same compound?
A: The value was -0.13.

Q: And the “growth inhibition by drug alone” value (1000 nM, time (day): 3)?
A: Its value is 0.0943.

Q: And the “growth inhibition by drug alone” value (1000 nM, time (day): 4)?
A: Its value is 0.0942.

Q: What about the “growth inhibition by drug alone” value (1000 nM, time (day): 5) of the same compound?
A: The value was -0.0767.

Q: And the “growth inhibition by drug alone” value (1000 nM, time (day): 6)?
A: The value was -0.0595.

Q: With `CC[C@@H](C(=O)[C@@H](C)[C@@H](O)[C@H](C)[C@@H]1O[C@@H]([C@@H](CC)C(=O)O)CC[C@@H]1C)[C@H]1O[C@]2(C=C[C@@H](O)[C@]3(CC[C@@](C)([C@H]4CC[C@](O)(CC)[C@H](C)O4)O3)O2)[C@H](C)C[C@@H]1C` [Salinomycin (Procoxacin)] as the compound, how does the “growth inhibition by drug alone” value (10 nM, time (day): 3) read?
A: The value was 0.136.

Q: And the “growth inhibition by drug alone” value (10 nM, time (day): 4)?
A: The value was 0.115.

Q: And the “growth inhibition by drug alone” value (10 nM, time (day): 5)?
A: The value was 0.00536.

Q: What about the “growth inhibition by drug alone” value (10 nM, time (day): 6) of the same compound?
A: The value was -0.0492.

Q: What about the “growth inhibition by drug alone” value (1000 nM, time (day): 3) of the same compound?
A: Its value is 0.311.

Q: What about the “growth inhibition by drug alone” value (1000 nM, time (day): 4) of the same compound?
A: Its value is 0.423.

Q: What about the “growth inhibition by drug alone” value (1000 nM, time (day): 5) of the same compound?
A: Its value is 0.542.

Q: And the “growth inhibition by drug alone” value (1000 nM, time (day): 6)?
A: Its value is 0.721.
